Experimental data: the supplement of paper PMC6555819

Tested on: RARa homodimer (NR concentration 270 nM)
Test: PBM binding z-score (relative to random genomic background probes); higher = stronger binding; sequences stand for … in GC…GCGATTGACAGCGTAGAATGAAGG
Outline: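 Regression normalization was applied to scanned fluorescence from custom Agilent 4×180K protein-binding microarrays. Before scanning, arrays were incubated 1 h with ligand-free nuclear receptor dimers, and binding was detected with antibodies against each partner (one per run). Binding z-scores use the random background probes as reference.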

Sequence | PBM binding z-score
TCTTGTAGATCAAGCAGGTTAATAAAGCCTGAGT | 0.125
CCAGACAGGTGAAAGGTACCTCAGTCTGGTACGC | -0.2
CGTCCAAGGGCATAGGAGGTCAGTGAAGACAGAT | 0.923
CAAACTAGGTCACGATAGGTCAAAGTCGAATGAC | 1.74
TCTCGGAGGACACCAAGGTCAGAGCTTTCCAGAG | -0.289
TCATATAGGTAAAGGTGAAAGGCGAACGATATGA | 0.996
CGAACGAGGGCATGAGTTGATCGCAAATGCCGAT | -0.96
GCTCCTAGGTCAACTGATGGTCAGCTAAAGCTCG | -0.186
AGTCAAAGTTCATCTAGCTAACGTAAGATATGCT | 1.29
TTTCCAAGGTGAGCTGAGGTCGTTGATCCAACTC | -0.538
CCTAGCAGGCCAATCTGGGTTACTCAAGGCTTGA | -0.89
TCTGCTAGGTCAGTAGGTCAGCTAACGAGCTGCC | -1.38
CGTCCAAGGTCAAGGACAGTGAAAGAGACTCGAA | 1.12
CTCAAAAGGTCGTGCTCAGGTGAGTATACCAAAC | 0.127
ACTAGAAGGCCAAGTTTGGGTCACTCAAACAAAG | -0.267
GCAGACAGGTGAGACGCAGGTAACTCAGGGTGGC | -0.0204
ACTAGCAGGCCAAGGGTCAATCAAGATTAGTCCG | -0.127
AGTGAAAGTTCATCTAGGTAACGTAAGATATGCT | 1.4
CAAACTAGGTCACAGGAAGGTCAAAGTCCGCATG | 2.2
CGTCCAACGTCAATGCTAGGTCAGTGAAAGCATT | -0.434

Sequence | PBM binding z-score
AATGCAGGGTCACTAGGCCAGAGTAGGTACGAAT | 0.109
ACTGACAGGTGAGTGAAGGTAACTCAGCTGGACG | -0.0244
ACTATTAGTCGACTTAGGGCAACCGATACGACGC | -0.494
TCATATAGGTAAATGCTAAGTGAAAGTCCGATCT | 0.763
CCTCGGAGGACGACAGGAGGTCAGAGCTGCCAGA | 0.247
CCGACTGAGGCAAGGTTACCATAACGCACAGCCA | 0.194
TTACCAAGGTGAAAGGTCGTCGATGCACGCCTTG | -0.215
CGAACTAAGTCAAGGACAGTGAATCTCCGCACGC | -0.646
CGTCTAAGGTCAGAGAGGTCAGTGAATGCCGAGT | 1.28
TGAATGAGGTGATAAGATCAGGGAACGTTGCAAA | -0.23
CCTAGCAGGCCAGGGTCACTGAAGCATTTCGCTT | -0.64
TTATATAGGTAAACAGGTGAAAGTCCGTAAGTTA | 1.15
TAGCCTAGGTCCGATCGGGCCAGTATACGCTATA | -1.53
AGAACGAGGGCAGGCTGAGTTGATAGCAGAGTAG | -0.536
GCTTACGGGTCAAAGATTATAGCATGAATAGAAT | 0.373
TCTAGCAGGCCACAGGGTCACTCAAGAGGTACGG | -0.568
TAGCCTAGGTCACTGGGCCAGTATAGTACGCATC | -0.15
TTACCAAGATGAAGGTCGTTGATCCCTCTGTAGA | 0.48
GATATAGGGTCAAGGCCAGAGTACGCGTATTGAT | 1.13
GCGAATGGGGCAAAGCAGGTTACCATAAGGTTGG | -0.509
